From ChEMBL document CHEMBL3988442, “University of Dundee, Small-Polar-MMV Screening Library” (2021)
About 13,000 (27%) of roughly 48,000 compounds showed an effect of 50% or more. This is one part of the list.

System: Wolbachia pipientis
Experiment: Anti-Wolbachia Cell-Based Screen
Assay type: functional
Set-up: scale not given: in the data most compounds retested in dose-response had high values
Settings: 5 µM

Structure (SMILES)	Percent Effect [%]
CCC(=O)Nc1cccc(OCC(=O)N(C)Cc2cc(COC)[nH]n2)c1	-13.78
O=C1NCC2(CCCN(Cc3ccc(Cl)s3)C2)Oc2ccccc21 (stereo not given)	7.994
NC1(CN2CCOCC2)CCCCC1	80.74
CC(C)(C)c1n[nH]c(C2CN(CCc3ccncc3)CCO2)n1 (stereo not given)	18.66
Cc1n[nH]c(C2CN(Cc3ncc(C(C)C)o3)CCO2)n1 (stereo not given)	3.962
CC(C)(C)C(NC(=O)CCS(C)(=O)=O)c1ccc(F)cc1F (stereo not given)	7.431
CN1N=C(C(=O)N2CCN(c3ncccc3Cl)CC2)CCC1=O	-3.997
CO[C@@H]1CCN(c2nnc(C)s2)C[C@@H]1Cc1ccccc1.O=C(O)C(F)(F)F	97
O=C(NCc1cccnc1)[C@@H]1CC[C@@H]2[C@@H](CCN2c2ncc(F)cn2)O1.O=C(O)C(F)(F)F.O=C(O)C(F)(F)F	-0.1893
Cc1cc(CN(C)C(=O)NC2CCC(O)CC2)no1 (stereo not given)	-5.162
COc1ccc(CN(Cc2cncn2C)CC2CCCO2)cc1OC.O=C(O)CC(O)(CC(=O)O)C(=O)O (stereo not given)	-10.71
Cc1csc(N2CCN(CC(=O)Nc3nncs3)CC2C)n1 (stereo not given)	1.073
CCn1cnnc1CNC(=O)N1CCN(c2cccc(C)c2)CC1	81.4
O=C(Cc1ccccc1Cl)Nc1ccn(CCN2CCOCC2)n1	-48.65
CCOCC1c2c(cnn2CC2CC2)CCN1C(=O)c1ccncn1.O=C(O)C(F)(F)F (stereo not given)	-2.874
CNC(=O)NC(=O)CN1CCC(c2cccc(F)c2)C1 (stereo not given)	-6.233
O=C(c1ccsc1)N1CC(c2nc(-c3ccc[nH]c3=O)no2)C1	-1.062
Cc1ccc(CN2CCc3onc(C(=O)Nc4cccnc4)c3C2)o1.O=C(O)C(F)(F)F.O=C(O)C(F)(F)F	119.7
COc1ccc(N2CCCC3(C2)CN(c2cccnc2)CCO3)cc1.O=C(O)C(F)(F)F (stereo not given)	0.9473
COCC1CN(CCc2ccc(OC)c(OC)c2)Cc2c1cnn2C (stereo not given)	98.17
CCC1CN(C(=O)c2ccc(O)c(C)c2)CCN1C(C)C (stereo not given)	-1.675
Cc1nccn1CCCN1CCCC(c2nccn2C)C1 (stereo not given)	103.4

Structure (SMILES)	Percent Effect [%]
O=C(CN1C(=O)CCNC1=O)N1CCC(c2ccc(F)cc2)C1 (stereo not given)	-18.18
O=C(CCN1CCCCC1)N1CCC(Cc2ccc(CO)cc2)C1 (stereo not given)	-4.228
CNc1cncc(C2CCCN2Cc2ccnc(C)n2)n1 (stereo not given)	94.65
COc1ccccc1CN1CC(OC)CN(C(=O)CC(C)C)CC1=O (stereo not given)	106.9
CCNC(=O)CN1CCN(c2ccnc3c(F)ccc(F)c23)CC1	11.86
CCn1c(C)nnc1CN(C)C1CCN(Cc2nccn2C)C1 (stereo not given)	-10.2
O=C1OCCN1CCOc1nc(-c2ccccc2Cl)no1	-11.04
CC(C)(C)c1n[nH]cc1CNC1CCC(OCC(F)(F)F)CC1.Cl (stereo not given)	88.78
Cc1cc(-c2cnn(CCNC(=O)C3CCCO3)c2C2CC2)on1 (stereo not given)	-7.58
CC(Cc1ccco1)NS(=O)(=O)N1CCCCC1 (stereo not given)	-4.951
CCN(C)c1ccc(CNC(=O)CCn2cc(C)cn2)cc1F	-2.464
Cc1ccc(-c2cc(C(=O)NCCC3=CCCCC3)[nH]n2)o1	9.696
Cc1cc(CN2CCCC2c2noc(C(C)C)n2)on1 (stereo not given)	98.26
Cn1ccc(CN2CCCC23CCN(Cc2cccc(F)c2)CC3)n1.O=C(O)C(F)(F)F.O=C(O)C(F)(F)F	121.8
CC(=O)N1CCCC1c1ccc(Br)cn1 (stereo not given)	103.5
Cn1cc(N2CCCC(Nc3ccc4c(c3)CCCO4)C2=O)cn1 (stereo not given)	3.281
COc1cccc(CN2CCC3(CC2)CCN(c2ncccn2)C3)c1.O=C(O)C(F)(F)F.O=C(O)C(F)(F)F	13.94
O=C(O)C(F)(F)F.O=C(c1ccoc1)N1C[C@@H]2OCCN(c3ncccn3)[C@@H]2C1	85.6
COc1ccnc(N2Cc3cnc(C(C)(C)C)nc3C2)n1	-13.37
O=C(O)C(F)(F)F.O=C1CCCN1Cc1ncn2c1CN(C(=O)N1CCCC1)CCC2	106.2
Cc1n[nH]c(C)c1CCC(=O)NCC1CCCN(C2CCCC2)C1 (stereo not given)	80.33
Cc1csc2c(=O)n3c(nc12)CCN(C(=O)c1cccnc1)CC3	-6.131

Structure (SMILES)	Percent Effect [%]
CN(C)c1ncccc1CNS(=O)(=O)c1ccccc1Cl	109.5
Cc1cccc(OC2CN(C(=O)c3cnn(C)c3)C2)c1	-4.108
Cc1c[nH]nc1C1CN(Cc2cnn(-c3ccccc3C(=O)O)c2)C1	143.7
CN(CC(=O)NC(c1ccc(F)cc1)C(F)(F)F)S(C)(=O)=O (stereo not given)	-15.92
CCc1csc(C2CCCN(C(=O)c3ccc(=O)n(C)n3)C2)n1 (stereo not given)	-0.1419
Cc1ccc(C(=O)N2CCCC(c3[nH]ncc3S(C)(=O)=O)C2)s1 (stereo not given)	93.28
Cc1nc(COC[C@]23COC[C@H]2CN(Cc2ccoc2)C3)cs1.O=C(O)C(F)(F)F	-5.417
O=C(c1ccccc1)N1C[C@@H]2CC[C@H](C1)N(Cc1cc(F)ccc1Cl)C2	-19.41
O=C(CNc1ccccc1S(=O)(=O)C(F)F)NCc1ccco1	0.5887
COc1cccc(CNC(=O)C(C)N2CC(n3nc(C)cc3C)C2)c1 (stereo not given)	-5.224
Cc1noc(Cl)c1CCC(=O)N1CCN(c2ncccn2)CC1	8.959
COC(=O)CCNC(=O)c1ccc(NC(=O)N(C)CC(C)(C)C)cc1	28.42
CC(NC(=O)NCCCN(C)S(C)(=O)=O)c1ccncc1 (stereo not given)	10.56
CCCOc1ccc(C(=O)N2C[C@@H](CN3CCCC3)[C@@H](CO)C2)cc1Cl	0.3871
O=C(Cc1csc(-c2nnc[nH]2)n1)N1CCCC1Cn1cccn1 (stereo not given)	1.097
CS(=O)(=O)NCCNC(=O)NC1(c2ccc(F)cc2)CCCC1	1.188
CN(Cc1ccco1)C(=O)CN1CCCC(Cn2cncn2)C1 (stereo not given)	5.962
Cc1noc(C)c1C(=O)N1CCCC(c2c(C)c(=O)nc3n2CCC3)C1 (stereo not given)	87.08
Cc1ccc(N2Cc3cnn(Cc4ccc(F)cc4)c3C2)nn1	30.55
CC(NS(=O)(=O)CC1(C#N)CCCC1)c1cccc(-n2cccn2)c1 (stereo not given)	-9.973
Cc1nc(CC(=O)N2CCCN(c3ccc(F)cc3)CC2)cs1	6.987
